This is a sample that favours compounds with a hit; in the whole collection about 7.5% have one here.
B2AR arrestin = beta2AR (human) beta-arrestin recruitment activity; beta-arrestin recruitment to beta2AR, cell-based reporter; Potency, µM (doses to about 46.1 µM), without a hit: at the highest dose activation, actives largely listed as activators; 330,000 tested, 0.02% active; AID 492947;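 further: potency means the concentration at half of the fitted maximal effect; 0% = DMSO controls and full agonism = EC100 isoproterenol or metaproterenol; nearly all actives have a fitted effect of over 65% in size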
RORg inh = ROR gamma (mouse) transcription inhibition. Potency, µM (titrated, usually from 53.6 µM), for inactives: at the highest dose activity change, negative = inhibition, most hits filed as inhibitors. Drosophila S2 Gal4-RORgamma UAS-luciferase reporter, 20 h. P51450. 310,000 tested, 5.4% active. AID 2551; further: potency means the concentration at half of the fitted maximal effect; nearly all actives have a fitted effect of over 60% in size
Target sequence (P51450 whole entry, looked up, the tested form may be a part): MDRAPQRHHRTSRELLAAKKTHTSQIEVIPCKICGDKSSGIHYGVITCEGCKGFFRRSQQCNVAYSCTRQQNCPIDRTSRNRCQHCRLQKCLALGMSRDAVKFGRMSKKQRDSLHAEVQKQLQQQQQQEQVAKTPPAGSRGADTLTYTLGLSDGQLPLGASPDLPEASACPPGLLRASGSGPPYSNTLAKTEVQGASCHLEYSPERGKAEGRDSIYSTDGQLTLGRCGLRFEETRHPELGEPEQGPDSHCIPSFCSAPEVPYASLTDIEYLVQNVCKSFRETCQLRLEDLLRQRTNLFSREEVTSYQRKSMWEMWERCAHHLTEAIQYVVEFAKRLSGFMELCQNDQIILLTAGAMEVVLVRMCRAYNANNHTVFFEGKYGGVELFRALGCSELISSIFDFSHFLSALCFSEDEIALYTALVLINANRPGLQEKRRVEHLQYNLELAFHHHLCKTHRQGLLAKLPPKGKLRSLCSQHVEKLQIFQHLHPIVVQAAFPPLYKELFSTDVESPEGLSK
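A Gal4/UAS one-hybrid system in insect cells: metallothionein-promoter Gal4–ROR gamma fusion plus Photinus luciferase reporter. Copper sulfate 700 uM final, 20 hr ambient incubation, luminescent detection after 10 min with reagent.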
TSHR antagonist = human thyrotropin receptor antagonism; TSHR-expressing cells, TSH-stimulated cAMP HTRF, 2 h; hits give low values; activity change, negative = inhibition, % at 11.5 µM; 330,000 tested, 0.2% active; AID 504810; P16473;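 active means activity change below a set negative limit, meaning inhibition stronger than a set level, cut at about -70% in these data; inconclusive means activity change between two set negative limits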
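Read-out is FRET at 665 nm (cryptate excitation 337 nm) from a cryptate-tagged anti-cAMP antibody, competed by cell cAMP against cAMP-d2. Compounds are tested on freshly harvested TSHR cells challenged with 4nM TSH (EC80) for 2 hours at 37 deg C.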
ELG1 repair inh = blocks ELG1-dependent DNA repair in HEK293T cells. Potency, µM (titrated, usually from 46.1 µM), inactives show top-dose activity change, negative = inhibition, most hits filed as inhibitors. 330,000 tested, 2.3% active. HEK293T ELG1-luciferase reporter, luminescence, 16 h; DNA damage induced by 5-fluorouridine. AID 504467; further: potency means the concentration at half of the fitted maximal effect; nearly all actives have a fitted effect of over 55% in size
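Cells (2,000 per well) received 5-fluorouridine plus test compound or DMSO and were incubated 16 hr at 37 °C, 5% CO2. Luciferase activity was read by luminescence 30 min after ONE-Glo addition; signal suppression marked inhibition of damage-induced ELG1 function.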
Gal4-VP16 FLuc = Gal4-VP16 reporter inhibition counter-screen; Drosophila S2 Gal4-VP16 UAS-luciferase, luminescence, 20 h; Potency, µM (titrated, usually from 53.6 µM), for the others: at the top dose activity, negative = inhibition, hits mostly inhibitors; 310,000 tested, 3.5% active;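 further: Gal4-VP16 expression switched on by copper sulfate through the metallothionein promoter; potency means the concentration at half of the fitted maximal effect; nearly all actives have a fitted effect of over 50% in size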
* = called active by the depositor; [ ] = dose if it differs, or a comment. Unless noted, the call rests on the fitted dose curve; in most records, active means well fitted curve in the direction sought with a large enough effect; inconclusive means small, poorly fitted or top-dose-only effect, or another doubt; inactive means no such curve, though single readings can be large; an effect the other way counts as inactive or inconclusive. Unless noted, on the % scale 0 is the no-effect control and ±100 the full control effect.

`CCCCC(=O)NNC(=S)NC(=O)c1cccc([N+](=O)[O-])c1` gave B2AR arrestin 0%, RORg inh 1µM*, TSHR antagonist 7, ELG1 repair inh inconclusive and Gal4-VP16 FLuc 0.89µM*.
`COCCN(CCOC)c1nc(C)nc2c1nc(-c1ccccc1)n2CCN(C)C` gave RORg inh -16% and Gal4-VP16 FLuc 15%.
For COc1ccc(Cl)cc1NC(=O)CC(=O)Nc1cc(Cl)ccc1OC the results were B2AR arrestin 0%, RORg inh 17%, TSHR antagonist 4, ELG1 repair inh 4% and Gal4-VP16 FLuc -8%.
For COC(=O)c1c(C)[nH]c(C(=O)OCc2csc(CC(=O)Nc3ccccc3C)n2)c1C the results were B2AR arrestin 5%, TSHR antagonist -1 and ELG1 repair inh 8.2µM*.
For CCOC(=O)CNC(=O)O[C@H]1C(=O)c2cc(OC)ccc2O[C@@H]1c1ccc(OC)c(Br)c1 the results were RORg inh 0% and Gal4-VP16 FLuc -3%.
Screening COc1cccc(/C=N/NC(=O)c2c(C)nc3ccc(Cl)cn23)c1O returned B2AR arrestin 0%, RORg inh 3.2µM*, TSHR antagonist -2, ELG1 repair inh inconclusive and Gal4-VP16 FLuc 4µM*.
Screening Cc1cc(F)ccc1OC1C=CC(c2ccc3c(c2)OCO3)OC1CO (centres undefined) returned RORg inh -16%[10 µM] and Gal4-VP16 FLuc -3%[10 µM].
`Cc1ccc(OCC(=O)Oc2c(C)cccc2C)cc1C` gave B2AR arrestin 0%, RORg inh 1%, TSHR antagonist -9, ELG1 repair inh -4% and Gal4-VP16 FLuc 6%.
For COC(=O)c1cnn(-c2ccc(F)cc2F)c1/C=N/NC(=S)NC(C)(C)C the results were B2AR arrestin 0%, RORg inh 1.3µM*, TSHR antagonist -12, ELG1 repair inh inconclusive and Gal4-VP16 FLuc inconclusive.
For COc1ccc(/C=N/Nc2nc(Nc3ccccc3)nc(N3CCCC3)n2)cc1[N+](=O)[O-] the results were B2AR arrestin 0%, RORg inh 13µM*, TSHR antagonist -16, ELG1 repair inh inconclusive and Gal4-VP16 FLuc -30%.
For COc1ccc(C)cc1NC(=O)c1sc2ncnc(N3CCN(c4ccccn4)CC3)c2c1C the results were B2AR arrestin 0%, RORg inh 7%, TSHR antagonist -10, ELG1 repair inh 6.5µM* and Gal4-VP16 FLuc 3%.
Screening COc1ccc2c(c1)c(CC(=O)Nc1nnc(C3CC3)s1)c(C)n2C(=O)c1ccc(Cl)cc1 returned B2AR arrestin 0%, RORg inh 3%, TSHR antagonist -11, ELG1 repair inh 5.8µM* and Gal4-VP16 FLuc -10%.
For CCNC(=S)NNC(=O)CCc1nc2cc(Cl)ccc2n(Cc2ccccc2)c1=O the results were B2AR arrestin 0%, RORg inh 6.3µM*, ELG1 repair inh 0% and Gal4-VP16 FLuc -10%.
Screening CC1=C(C(=O)Nc2cc(C(=O)N3CCN(c4cccc(C)c4C)CC3)ccc2C)SCCO1 returned B2AR arrestin 0%, RORg inh 29%, TSHR antagonist 10, ELG1 repair inh 18µM* and Gal4-VP16 FLuc 0%.
Cc1cc(N(CCO)CCO)nc(-n2nc(C)cc2C)n1 was read as B2AR arrestin 0%, RORg inh -30%, TSHR antagonist 12, ELG1 repair inh 0% and Gal4-VP16 FLuc 10%.
Screening COc1ccc(/C=N/NC(=S)NC2CCS(=O)(=O)C2)cc1 (centres undefined) returned B2AR arrestin 0%, RORg inh 7.1µM*, TSHR antagonist 4, ELG1 repair inh 14% and Gal4-VP16 FLuc 4.5µM*.
CC(=O)NC(c1ccco1)c1ccc2cccnc2c1O (centres undefined) was read as B2AR arrestin 0%, RORg inh 3.5µM*, TSHR antagonist -6, ELG1 repair inh inconclusive and Gal4-VP16 FLuc 11µM*.
For NC(=S)n1[nH]c(-c2ccc([N+](=O)[O-])cc2)c(N=Nc2ccc(O)cc2)c1=O the results were B2AR arrestin -3%, RORg inh 1%, TSHR antagonist -12, ELG1 repair inh -30% and Gal4-VP16 FLuc -4%.
`Cn1c(SCC(=O)N2CCOCC2)nc2sc3c(c2c1=O)CCCC3` gave B2AR arrestin 0%, RORg inh -12%, TSHR antagonist -4, ELG1 repair inh -10% and Gal4-VP16 FLuc 3%.
`N=c1ccn2c(n1)O[C@@H]1[C@H](O)[C@H](CO)O[C@@H]12` gave RORg inh -32% and Gal4-VP16 FLuc -9%.
Screening S=C(NCCc1ccccn1)Nc1ccc(Cl)cc1Cl returned B2AR arrestin -1%, RORg inh 5µM*, TSHR antagonist -1, ELG1 repair inh -3% and Gal4-VP16 FLuc inconclusive.
`C[C@H](NC(=O)N1CCn2c1nc1ccccc12)C(=O)NCc1ccc(F)cc1` gave B2AR arrestin 0%, RORg inh -19%, TSHR antagonist 6, ELG1 repair inh -1% and Gal4-VP16 FLuc -7%.
Screening O=S(=O)(Nc1ccccc1O)c1cccc2cccnc12 returned B2AR arrestin 0%, RORg inh -37%, TSHR antagonist 8, ELG1 repair inh inconclusive and Gal4-VP16 FLuc -8%.
`Cc1cccc(C(=O)NC(=S)NNC(=O)c2cccs2)c1` gave B2AR arrestin 0%, RORg inh inconclusive, TSHR antagonist 28, ELG1 repair inh 21µM* and Gal4-VP16 FLuc -18%.
For c1ncc(-c2ccoc2)c(NC2CC2)n1 the results were RORg inh 24% and Gal4-VP16 FLuc -7%.
Cc1ccccc1C(=O)NNC(=S)NC(=O)c1cccs1 was read as B2AR arrestin 0%, RORg inh 7.9µM*, TSHR antagonist 16, ELG1 repair inh -11% and Gal4-VP16 FLuc 13µM*.
For Fc1ccc(C2NC(=S)NC3=C2N2CCC3CC2)cc1 (centres undefined) the results were B2AR arrestin 0%, RORg inh -28%, TSHR antagonist 12, ELG1 repair inh -10% and Gal4-VP16 FLuc -26%.
CN(C(=O)CSc1n[nH]c(N)n1)C1CCCCC1 was read as B2AR arrestin 0% and ELG1 repair inh 10%.
Screening CC(C)(C)c1ccc(O)c(/C=N\O)c1 returned B2AR arrestin 11%, RORg inh 11µM*, TSHR antagonist -6, ELG1 repair inh inconclusive and Gal4-VP16 FLuc inconclusive.
